Our source for the Potency values is PubChem BioAssay (Tox21).

Inconclusive results are not listed. Active and inactive are the calls of the source. Unless noted, calls come from the whole dose curve.

Assay [1] in a line: Nuclear factor erythroid 2-related factor 2/antioxidant responsive element (Nrf2/ARE) small molecule agonists: qHTS cell viability counter screen in human keratinocytes (AID 1919968; active = well fitted curve in the direction sought with a large enough effect in the repeat runs; an effect the other way counts as inactive or inconclusive; note: nearly all actives have a fitted effect of over 55% in size). Put shortly: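 Parallel cytotoxicity read: KeratinoSens HaCaT cells, compound treatment 23 h, viability by CellTiter-Fluor fluorescence 1 h post-reagent.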
For orientation: In qHTS, concentration-response curves come from the screen itself.

Assay [2] in a line: Nuclear factor erythroid 2-related factor 2/antioxidant responsive element (Nrf2/ARE) small molecule agonists: luciferase reporter gene qHTS assay in human keratinocytes (AID 1919969). Note: nearly all actives have a fitted effect of over 35% in size. On the technique in general: In a reporter assay the amount or activity of a reporter protein is the signal.
Assay [3] deals with Gonadotropin-releasing hormone receptor (Homo sapiens) (UniProt P30968). Description: Human gonadotropin-releasing hormone receptor (GnRHR) small molecule agonists, calcium flux assay in GnRHR-HEK293 cells (AID 1920063). Note: nearly all actives have a fitted effect of over 35% in size. The essentials: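 Calcium flux, agonist mode, human GnRHR stably integrated in HEK293; dye 1 h at 37 C before compound; Ex/Em=480/540 kinetic read, 3 min; 15 concentrations, triplicate.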

In assay [4] the target is KiSS-1 receptor (Homo sapiens) (UniProt Q969F8). Description: Human kisspeptin (KISS1R) small molecule agonists, calcium flux assay in KISS1R-HEK293 cells (AID 1920064; active = well fitted curve in the direction sought with a large enough effect in the repeat runs; an effect the other way counts as inactive or inconclusive). Put shortly:
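Triplicate 15-concentration series were applied to dye-loaded human KISS1R HEK293 cells, and agonist-evoked calcium fluorescence was captured for 3 min.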
On the technique in general: A change in cytosolic calcium serves as a functional read-out for many receptors and channels.

Assay [5] is described as follows: G protein-coupled receptor (GPCR) small molecule agonists, calcium flux assay: HEK293 wild type cell line counter screen (AID 1920065). The essentials: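 Non-specific calcium responders were flagged by adding DMSO-dissolved compounds to dye-loaded cells and reading 480/540 nm fluorescence each second for 3 min; ATP served as positive control.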
Assay [6] is described as follows: p53 small molecule agonists, cell-based qHTS assay with human liver microsomes (AID 1963577).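 Note: p53 response element beta-lactamase reporter cells with liver microsomes plus NADPH.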 The essentials:
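In this qHTS, p53 response-element beta-lactamase cells receive test compound together with a microsome/NADPH activating system (0.5 mg/mL final each) and are incubated 16 h at 37 C before LiveBLAzer fluorescence detection.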

Assay [7] in a line: p53 small molecule agonists, cell-based qHTS assay with rat liver microsomes (AID 1963578). The essentials:
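Agonist mode in p53RE-bla reporter cells, with compounds co-incubated 16 h at 37 C alongside 0.5 mg/mL rat liver microsomes and 0.5 mg/mL NADPH (final), followed by a 2 h LiveBLAzer detection step.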

Assay [8] can be described thus: p53 small molecule agonists, cell-based qHTS assay with human liver microsomes: qHTS cell viability counter screen (AID 1963579). Note: nearly all actives have a fitted effect of over 45% in size. The essentials:
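Metabolically activated exposure: compounds, human liver microsomes and NADPH (0.5 mg/mL final apiece) were added to p53RE-bla cells seeded 5 h earlier, left 16 h at 37 C, and then assessed for viability by CellTiter-Glo luminescence.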

Assay [9] in a line: p53 small molecule agonists, cell-based qHTS assay with rat liver microsomes: qHTS cell viability counter screen (AID 1963580). Note: nearly all actives have a fitted effect of over 45% in size. The essentials: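 Rat liver microsome (0.5 mg/mL final) and NADPH (0.5 mg/mL final) co-incubation with compounds for 16 h at 37 C on HCT-116 p53RE-bla cells; cytotoxicity taken from intracellular ATP luminescence.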
The nature of assay [10]: p53 small molecule agonists, cell-based qHTS assay: qHTS cell viability counter screen (AID 1963581). Note: nearly all actives have a fitted effect of over 45% in size. The essentials:
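Multiplexed with the reporter read, a CellTiter-Glo step (30 min, room temperature) gauges ATP-based viability of HCT-116 p53RE-bla cells after 16 h compound incubation at 37 C.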

Assay [11] can be described thus: p53 small molecule agonists, cell-based qHTS assay (AID 1963582; active = well fitted activation curve with a large enough effect in the signal ratio in the repeat runs, not every such curve was filed as active; the % refers to the signal ratio). Put shortly: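 Beta-lactamase reporter cells (p53RE-bla) treated with compounds for 16 h at 37 C; FRET substrate, 2 h, room temperature; fluorescence intensity.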
Assay [12] addresses 5-hydroxytryptamine receptor 2A (Homo sapiens) (UniProt P28223). Description: 5-hydroxytryptamine receptor 2A (HTR2A) small molecule agonists, cell-based qHTS assay (AID 1963587). Note: nearly all actives have a fitted effect of over 30% in size. The essentials:
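Kinetic calcium-flux fluorescence (2 min, 1 sec intervals) after compound addition in agonist mode. HTR2A-CHO cells were cultured 18 h, then dye-loaded 1 h at 37 C.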

The target in assay [13] is Muscarinic acetylcholine receptor M1 (Homo sapiens) (UniProt P11229). Put plainly: Cholinergic receptor muscarinic 1 (CHRM1) small molecule antagonists, cell-based qHTS assay (AID 1963588). Note: nearly all actives have a fitted effect of over 40% in size. The essentials: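 Compounds were tested at 15 concentrations in three independent runs. Dye-loaded CHRM1-CHO cells were exposed 5 min at room temperature before stimulation by acetylcholine added at 50nM. Intracellular calcium was read kinetically on FDSS for 3 min.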

Assay [14] shares this target. Put plainly: Cholinergic receptor muscarinic 1 (CHRM1) small molecule agonists, cell-based qHTS assay (AID 1963589). Note: nearly all actives have a fitted effect of over 35% in size. Put shortly: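 qHTS, 15-point titration, 3 independent runs: compounds pin-transferred onto dye-loaded CHRM1-CHO cells (human M1), calcium fluorescence followed every second to detect agonism.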
A short description of assay [15]: cAMP Responsive Elements (CRE) small molecule agonists, cell-based qHTS assay (AID 1963590). Put shortly: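 Quantitative HTS for CRE agonists: HEK 293T CRE-bla cells, overnight plating, 3 h compound incubation at 37 C/5% CO2, then 2 h room-temperature LiveBLAzer B/G FRET substrate loading.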
Assay [16] is described as follows: cAMP Responsive Elements (CRE) small molecule antagonists, cell-based qHTS assay (AID 1963591; active = well fitted inhibition curve with a large enough effect in the signal ratio in the repeat runs, not every such curve was filed as active; the % refers to the signal ratio). Put shortly: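 Fluorescence intensity from cleaved LiveBLAzer B/G substrate (2 h, room temperature) quantified CRE-bla activity in HEK 293T cells exposed 3 h to compound with 0.25 uM final NKH477.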
For assay [17], the target named is Beta-2 adrenergic receptor (Homo sapiens) (UniProt P07550). Put plainly: Adrenergic beta2 receptor (ADRB2) small molecule antagonists, cell-based qHTS assay (AID 1963592). Note: series mostly up to about 92 µM; nearly all actives have a fitted effect of over 50% in size. Put shortly: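 Assay format: CHO-ADRB2 cells, 18-20hr seeding at 37C/5% CO2, then compound plus 1nM isoproterenol agonist mix for 0.5hr RT. Homogeneous time-resolved fluorescence cAMP detection after 1hr, expressed as 665/615 nm ratio.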

Assay [18] addresses D(2) dopamine receptor (Homo sapiens) (UniProt P14416). Put plainly: Dopamine D2 receptor (DRD2) small molecule agonists, cell-based qHTS assay (AID 1963594). Note: nearly all actives have a fitted effect of over 35% in size. Note: potency is the fitted concentration of half-maximal effect. The essentials:
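cAMP accumulation in DRD2-HEK293 cells measured by HTRF after 1 h detection; compounds added 10 min before NKH477 (200nM […]) forskolin-analogue stimulation, 30 min at room temperature, with Ro20-1724 present at 0.1 mM final.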

Assay [19] has the same target. Description: Dopamine D2 receptor (DRD2) small molecule antagonists, cell-based qHTS assay (AID 1963595; active = well fitted inhibition curve with a large enough effect in the signal ratio in the repeat runs, with a control signal flat; the % refers to the signal ratio). Put shortly: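 Readout: HTRF cAMP, cAMP-d2 competing with cellular cAMP for anti-cAMP cryptate, read after 1 h. Cells: DRD2-HEK293. Conditions: 0.1 mM Ro20-1724, 12 nM quinpirole, 200 nM NKH477, 30 min RT.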
The target of assay [20] is 5-hydroxytryptamine receptor 2A (Homo sapiens) (UniProt P28223). Description: 5-hydroxytryptamine receptor 2A (HTR2A) small molecule antagonists, cell-based qHTS assay (AID 1963586). Note: nearly all actives have a fitted effect of over 45% in size. Put shortly:
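CHO cells stably expressing human HTR2A were plated for 18 h at 37 C, then loaded with calcium dye for 1 h. Compounds were preincubated 5 min at room temperature before DOI (4 nM solution) was added. Kinetic fluorescence was read for 3 min.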

Gonadotropin-releasing hormone receptor (Homo sapiens), sequence (P30968 whole entry, looked up): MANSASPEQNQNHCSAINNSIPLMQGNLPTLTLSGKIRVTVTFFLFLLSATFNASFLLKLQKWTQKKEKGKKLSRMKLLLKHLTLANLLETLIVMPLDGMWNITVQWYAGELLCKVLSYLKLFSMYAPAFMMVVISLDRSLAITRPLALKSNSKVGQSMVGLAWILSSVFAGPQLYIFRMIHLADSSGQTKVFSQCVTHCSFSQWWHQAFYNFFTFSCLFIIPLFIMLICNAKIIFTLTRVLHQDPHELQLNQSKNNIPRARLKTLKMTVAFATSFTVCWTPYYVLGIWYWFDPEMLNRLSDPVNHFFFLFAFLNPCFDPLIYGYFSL
5-hydroxytryptamine receptor 2A (Homo sapiens), sequence (P28223 whole entry, looked up): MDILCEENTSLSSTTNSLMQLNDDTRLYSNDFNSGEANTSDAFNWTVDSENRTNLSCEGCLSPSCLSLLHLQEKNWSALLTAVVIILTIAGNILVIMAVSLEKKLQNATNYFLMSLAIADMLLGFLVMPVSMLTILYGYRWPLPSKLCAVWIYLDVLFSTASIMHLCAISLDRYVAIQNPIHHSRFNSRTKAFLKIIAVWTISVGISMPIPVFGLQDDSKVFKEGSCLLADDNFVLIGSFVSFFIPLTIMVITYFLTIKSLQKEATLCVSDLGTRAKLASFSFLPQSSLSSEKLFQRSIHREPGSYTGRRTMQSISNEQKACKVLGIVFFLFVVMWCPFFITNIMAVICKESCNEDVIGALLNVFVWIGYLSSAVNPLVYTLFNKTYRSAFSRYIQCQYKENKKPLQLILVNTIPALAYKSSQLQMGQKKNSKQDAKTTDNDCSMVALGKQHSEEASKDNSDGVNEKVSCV
D(2) dopamine receptor (Homo sapiens), sequence (P14416 whole entry, looked up): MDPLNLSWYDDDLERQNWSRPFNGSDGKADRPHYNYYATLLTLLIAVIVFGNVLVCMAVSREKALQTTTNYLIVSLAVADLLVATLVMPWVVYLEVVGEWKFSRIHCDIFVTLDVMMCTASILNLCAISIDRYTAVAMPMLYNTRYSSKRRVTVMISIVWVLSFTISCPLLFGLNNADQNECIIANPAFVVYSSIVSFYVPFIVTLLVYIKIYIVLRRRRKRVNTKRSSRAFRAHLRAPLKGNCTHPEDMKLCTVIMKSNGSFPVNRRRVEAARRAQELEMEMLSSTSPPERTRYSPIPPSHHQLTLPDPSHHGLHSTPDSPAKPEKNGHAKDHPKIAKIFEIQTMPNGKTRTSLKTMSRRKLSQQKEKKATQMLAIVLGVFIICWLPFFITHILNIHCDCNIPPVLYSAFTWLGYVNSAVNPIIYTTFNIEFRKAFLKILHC
KiSS-1 receptor (Homo sapiens), sequence (Q969F8 whole entry, looked up): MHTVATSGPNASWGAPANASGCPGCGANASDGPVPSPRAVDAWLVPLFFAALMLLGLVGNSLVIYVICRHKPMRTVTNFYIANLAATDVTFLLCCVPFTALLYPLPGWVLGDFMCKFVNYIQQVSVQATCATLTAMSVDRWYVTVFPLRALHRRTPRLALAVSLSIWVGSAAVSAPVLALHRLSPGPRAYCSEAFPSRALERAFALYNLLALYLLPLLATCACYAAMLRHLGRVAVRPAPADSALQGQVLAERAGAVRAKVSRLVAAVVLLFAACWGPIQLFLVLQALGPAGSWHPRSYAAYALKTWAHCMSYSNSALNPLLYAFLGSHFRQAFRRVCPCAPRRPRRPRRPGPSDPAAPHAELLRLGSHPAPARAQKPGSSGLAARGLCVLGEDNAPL
Beta-2 adrenergic receptor (Homo sapiens), sequence (P07550 whole entry, looked up): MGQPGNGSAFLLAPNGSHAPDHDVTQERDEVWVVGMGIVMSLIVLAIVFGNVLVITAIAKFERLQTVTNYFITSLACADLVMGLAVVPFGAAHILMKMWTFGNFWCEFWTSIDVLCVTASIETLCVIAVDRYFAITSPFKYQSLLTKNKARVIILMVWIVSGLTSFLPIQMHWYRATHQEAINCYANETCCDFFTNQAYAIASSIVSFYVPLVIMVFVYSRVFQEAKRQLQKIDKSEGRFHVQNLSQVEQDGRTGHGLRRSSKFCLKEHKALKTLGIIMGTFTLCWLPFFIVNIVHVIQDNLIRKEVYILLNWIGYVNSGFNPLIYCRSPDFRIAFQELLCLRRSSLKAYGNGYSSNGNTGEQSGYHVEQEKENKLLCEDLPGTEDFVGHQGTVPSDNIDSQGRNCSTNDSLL
Muscarinic acetylcholine receptor M1 (Homo sapiens), sequence (P11229 whole entry, looked up): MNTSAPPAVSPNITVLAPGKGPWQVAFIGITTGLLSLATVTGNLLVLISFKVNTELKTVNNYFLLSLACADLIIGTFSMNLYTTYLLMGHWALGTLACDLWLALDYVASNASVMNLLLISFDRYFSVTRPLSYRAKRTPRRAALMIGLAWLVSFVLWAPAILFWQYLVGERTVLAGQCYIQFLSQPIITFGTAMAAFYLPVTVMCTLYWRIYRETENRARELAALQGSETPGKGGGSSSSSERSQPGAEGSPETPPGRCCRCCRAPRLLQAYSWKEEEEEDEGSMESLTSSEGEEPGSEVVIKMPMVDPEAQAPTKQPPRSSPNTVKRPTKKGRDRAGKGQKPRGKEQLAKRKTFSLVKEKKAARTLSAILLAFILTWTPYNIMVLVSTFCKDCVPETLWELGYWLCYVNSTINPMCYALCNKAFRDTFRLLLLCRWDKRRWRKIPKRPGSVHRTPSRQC

For `C=C1CC/C=C(\C)CC[C@@H]2[C@@H]1CC2(C)C`, the Potency result in [1], in [2], in assay [3], in assay [4], in assay [5] and in assay [6] was “inactive” throughout. For the same molecule, the Potency entry in assay [7], in assay [8], in assay [9], in [10], in assay [11] and in [12] was “inactive” in each case. Besides, the Potency entry in assay [13], in assay [14], in assay [15], in assay [16], in assay [17] and in [18] was “inactive” in each case. For the same molecule, in assay [19], the Potency result was “inactive”.

Take `CC(C)CCCO`: the Potency result in assay [1], in assay [2], in assay [3], in assay [4], in [5] and in assay [6] was “inactive” in each case. Also, the Potency result in assay [7], in assay [8], in [9], in assay [10], in assay [11] and in [12] was “inactive” each time. Moreover, the Potency entry in [13], in assay [14], in [15], in [16], in assay [17] and in assay [18] was “inactive” in each case. The Potency entry in assay [19] is “inactive”.

For the molecule `CC(C)CCOC(=O)c1ccccc1`, the Potency result in assay [1], in assay [2], in assay [3], in [4], in [5] and in assay [6] was “inactive” in each case. Moreover, the Potency entry in [7], in [8], in assay [9], in assay [10], in assay [11] and in assay [12] was “inactive” throughout. Moreover, the Potency result in assay [13], in assay [14], in assay [15], in assay [16], in assay [17] and in assay [18] was “inactive” in each case. Besides, in assay [19], the Potency result is “inactive”.

With `Cc1cccc(S(=O)(=O)O)c1C`, the Potency result in [1], in assay [2], in assay [3], in assay [4], in assay [5] and in assay [6] was “inactive” in each case. The Potency entry in assay [7], in assay [8], in assay [9], in [10], in [11] and in [12] was “inactive” each time. Further, the Potency entry in assay [13], in assay [14], in assay [15], in [16], in assay [17] and in assay [18] was “inactive” throughout. Further, the Potency result in [19] was “inactive”.

As for `O=c1[nH]c2cc(C(F)(F)F)c(N3CCOCC3)cc2n(CP(=O)(O)O)c1=O`, the Potency entry in [1], in [2], in assay [3], in [4], in assay [5] and in [6] was “inactive” in each case. Moreover, the Potency entry in assay [7], in assay [8], in assay [9], in [10], in [11] and in assay [12] was “inactive” in each case. In addition, the Potency result in [13], in [14], in [15], in assay [16], in assay [17] and in [19] was “inactive” each time. The Potency in [18] is 29.8 µM (active).

On to `CCN(C=O)CC`, for which the Potency entry in assay [1], in assay [2], in assay [3], in assay [4], in [5] and in assay [6] was “inactive” each time. Also, the Potency entry in [7], in assay [8], in assay [9], in assay [10], in assay [11] and in [12] was “inactive” each time. The Potency entry in assay [13], in assay [14], in assay [15], in assay [16], in [17] and in assay [18] was “inactive” each time. Further, the Potency result in assay [19] was “inactive”.

Consider `NC(=O)c1ccc(N)cc1`, for which the Potency entry in assay [1], in [2], in assay [3], in assay [4], in assay [5] and in [6] was “inactive” throughout. Moreover, the Potency entry in [7], in [8], in [9], in assay [10], in [11] and in assay [12] was “inactive” throughout. Further, the Potency result in assay [13], in [14], in assay [15], in assay [16], in [17] and in assay [18] was “inactive” throughout. In addition, the Potency result in assay [19] was “inactive”.

Regarding `Cc1ncc(CO)c(CN)c1O`, the Potency entry in assay [1], in assay [2], in [3], in [4], in [5] and in assay [6] was “inactive” each time. In addition, the Potency entry in assay [7], in assay [8], in assay [9], in assay [10], in assay [11] and in [20] was “inactive” in each case. The Potency entry in [13], in [15], in [16], in assay [17], in [18] and in [19] was “inactive” each time.

On to `O=Cc1ccc(Cl)cc1`, for which the Potency result in assay [1], in assay [2], in assay [3], in assay [4], in assay [5] and in assay [6] was “inactive” in each case. In addition, the Potency entry in assay [7], in [8], in [9], in assay [10], in [11] and in assay [12] was “inactive” each time. The Potency result in [13], in assay [14], in assay [15], in [16], in [17] and in assay [18] was “inactive” throughout. Besides, the Potency entry in [19] was “inactive”.
